Experimental data published in PubChem BioAssay AID1159580 (chemical genetic matrix, 2015).
Screen size: about 5,500 compounds; about 2,000 (36%) were called active. About 18% were inconclusive and are not listed. No stated cut-off is given here; in the data, active means normalized growth mostly below about 0.91 (no sharp cut-off); inconclusive means no clear call, values can overlap the other calls; inactive means mostly above about 0.92. This is one part of the list.

Assay: chemical genetic growth profiling, strain panel (AID 1159580);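 further: tested at 20 µM; growth read once vehicle control cultures reached saturation at 30 °C; 1 = growth at the plate median or of vehicle wells; lower values mean less growth of the strain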
Conditions: growth OD
[1] = S. cerevisiae deletion strains, locus YAL013W, strain DEP1, active compounds read low
[2] = S. cerevisiae deletion strains, locus YBR229C, strain ROT2, active compounds read low
[3] = S. cerevisiae deletion strains, locus YDL101C, strain DUN1, active compounds read low
[4] = S. cerevisiae deletion strains, locus YDR150W, strain NUM1, active compounds read low
[5] = S. cerevisiae deletion strains, locus YEL061C, strain CIN8, active compounds read low
[6] = S. cerevisiae deletion strains, locus YGR078C, strain PAC10, active compounds read low
[7] = S. cerevisiae deletion strains, locus YGR229C, strain SMI1, active compounds read low
[8] = S. cerevisiae deletion strains, locus YHR030C, strain SLT2, active compounds read low
[9] = S. cerevisiae deletion strains, locus YHR087W, strain rtc3, active compounds read low
[10] = S. cerevisiae deletion strains, locus YJR043C, strain POL32, active compounds read low
[11] = S. cerevisiae deletion strains, locus YJR075W, strain HOC1, active compounds read low
[12] = S. cerevisiae deletion strains, locus YLR039C, strain RIC1, active compounds read low
[13] = S. cerevisiae deletion strains, locus YLR058C, strain SHM2 (second series), active compounds read low
[14] = S. cerevisiae deletion strains, locus YLR085C, strain ARP6, active compounds read low
[15] = S. cerevisiae deletion strains, locus YLR262C, strain YPT6, active compounds read low
[16] = S. cerevisiae deletion strains, locus YML094W, strain GIM5, active compounds read low
[17] = S. cerevisiae deletion strains, locus YMR219W, strain ESC1, active compounds read low
[18] = S. cerevisiae deletion strains, locus YMR263W, strain SAP30, active compounds read low
[19] = S. cerevisiae deletion strains, locus YNL153C, strain GIM3, active compounds read low
[20] = S. cerevisiae deletion strains, locus YNL298W, strain CLA4 (second series), active compounds read low
[21] = S. cerevisiae deletion strains, locus YNL322C, strain KRE1, active compounds read low
[22] = S. cerevisiae deletion strains, locus YNR030W, strain Alg12, active compounds read low
[23] = S. cerevisiae deletion strains, locus YPL055C, strain LGE1, active compounds read low
[24] = S. cerevisiae deletion strains, locus YPL241C, strain CIN2, active compounds read low
[25] = S. cerevisiae deletion strains, locus YPR135W, strain CTF4, active compounds read low

Measured: normalized growth

C=C1SC(Nc2cccc(C(F)(F)F)c2)=NC12CCCCC2
inactive: [1] 0.999 | [2] 1.01 | [3] 1.01 | S. cerevisiae deletion strains, locus YDL134C, strain PPH21, active compounds read low 1.03 | [4] 0.987 | [5] 1.01 | [6] 0.986 | [7] 0.999 | [8] 0.955 | [9] 0.99 | [10] 1.01 | [11] 0.995 | [12] 0.958 | [13] 0.987 | [14] 1.03 | [15] 0.971 | [16] 1.02 | [17] 0.999 | [18] 0.982 | S. cerevisiae deletion strains, locus YMR307W, strain GAS1, active compounds read low 0.937 | [19] 0.973 | [20] 0.985 | [21] 1.01 | [22] 1.01 | [23] 0.995 | [24] 1.01 | [25] 0.904 | S. cerevisiae strains, strain wild type, active compounds read low 1

FC(F)(F)c1ccc(Cl)c(NC(=S)NN=C2CCCCCC2)c1
inactive: [1] 0.989 | [2] 0.977 | S. cerevisiae deletion strains, locus YCL061C, strain MRC1, active compounds read low 1.01 | [3] 1.07 | [4] 1.04 | [6] 0.996 | [7] 0.948 | [8] 0.924 | [9] 0.956 | [10] 1.03 | [11] 1.02 | [13] 0.99 | [15] 0.883 | [16] 0.912 | [17] 0.984 | [18] 0.996 | [19] 1.02 | [21] 0.989 | [22] 0.895 | [23] 0.949 | [24] 0.969 | [25] 1
active: [5] 0.89 | S. cerevisiae deletion strains, locus YKL190W, strain CNB1, active compounds read low 0.891 | [12] 0.783 | [14] 0.741 | [20] 0.813 | S. cerevisiae deletion strains, locus YOL006C, strain TOP1, active compounds read low 0.61

FC(F)(F)c1cccc(NC(=S)NN=C2CCCCCC2)c1
inactive: S. cerevisiae deletion strains, locus YAR019C, strain CDC15, active compounds read low 0.978 | S. cerevisiae deletion strains, locus YBL105C, strain PKC1, active compounds read low 0.983 | S. cerevisiae deletion strains, locus YBR135W, strain CKS1, active compounds read low 0.994 | S. cerevisiae deletion strains, locus YBR136W, strain MEC1, active compounds read low 0.987 | S. cerevisiae deletion strains, locus YBR160W, strain CDC28, active compounds read low 0.991 | S. cerevisiae deletion strains, locus YDL017W, strain CDC7, active compounds read low 0.983 | S. cerevisiae deletion strains, locus YDL028C, strain MPS1, active compounds read low 0.997 | [3] 0.984 | S. cerevisiae deletion strains, locus YDL108W, strain KIN28, active compounds read low 1 | S. cerevisiae deletion strains, locus YDL132W, strain cdc53, active compounds read low 0.989 | S. cerevisiae deletion strains, locus YDL214C, strain PRR2, active compounds read low 0.909 | S. cerevisiae deletion strains, locus YDR052C, strain DBF4, active compounds read low 0.982 | S. cerevisiae deletion strains, locus YDR054C, strain cdc34, active compounds read low 0.966 | S. cerevisiae deletion strains, locus YDR226W, strain ADK1, active compounds read low 0.978 | S. cerevisiae deletion strains, locus YDR477W, strain SNF1, active compounds read low 0.91 | S. cerevisiae deletion strains, locus YER123W, strain YCK3, active compounds read low 0.831 | S. cerevisiae deletion strains, locus YER133W, strain GLC7, active compounds read low 0.892 | S. cerevisiae deletion strains, locus YFL009W, strain cdc4, active compounds read low 0.986 | S. cerevisiae deletion strains, locus YFL029C, strain CAK1, active compounds read low 0.983 | S. cerevisiae deletion strains, locus YFR003C, strain YPI1, active compounds read low 0.989 | S. cerevisiae deletion strains, locus YFR019W, strain FAB1, active compounds read low 0.946 | S. cerevisiae deletion strains, locus YFR028C, strain CDC14, active compounds read low 0.992 | S. cerevisiae deletion strains, locus YGR040W, strain KSS1, active compounds read low 0.914 | S. cerevisiae deletion strains, locus YGR052W, strain FMP48, active compounds read low 0.924 | S. cerevisiae deletion strains, locus YGR092W, strain DBF2, active compounds read low 0.823 | S. cerevisiae deletion strains, locus YHR079C, strain IRE1, active compounds read low 0.81 | S. cerevisiae deletion strains, locus YHR082C, strain KSP1, active compounds read low 0.997 | S. cerevisiae deletion strains, locus YHR205W, strain SCH9, active compounds read low 0.914 | S. cerevisiae deletion strains, locus YIL147C, strain SLN1, active compounds read low 0.987 | S. cerevisiae deletion strains, locus YJL095W, strain BCK1, active compounds read low 0.887 | S. cerevisiae deletion strains, locus YJL128C, strain PBS2, active compounds read low 0.98 | S. cerevisiae deletion strains, locus YJL157C, strain FAR1, active compounds read low 0.869 | S. cerevisiae deletion strains, locus YJR016C, strain ILV3, active compounds read low 0.993 | S. cerevisiae deletion strains, locus YJR066W, strain TOR1 (second series), active compounds read low 0.827 | S. cerevisiae deletion strains, locus YJR066W, strain TOR1, active compounds read low 0.907 | S. cerevisiae deletion strains, locus YKL048C, strain ELM1, active compounds read low 0.949 | S. cerevisiae deletion strains, locus YKL067W, strain YNK1, active compounds read low 0.92 | S. cerevisiae deletion strains, locus YKL101W, strain HSL1, active compounds read low 0.928 | S. cerevisiae deletion strains, locus YKL193C, strain SDS22, active compounds read low 0.986 | S. cerevisiae deletion strains, locus YKL203C, strain TOR2, active compounds read low 0.936 | S. cerevisiae deletion strains, locus YLR133W, strain CKI1, active compounds read low 0.921 | S. cerevisiae deletion strains, locus YLR403W, strain SFP1, active compounds read low 0.882 | S. cerevisiae deletion strains, locus YML070W, strain DAK1, active compounds read low 0.897 | S. cerevisiae deletion strains, locus YMR001C, strain CDC5, active compounds read low 0.979 | S. cerevisiae deletion strains, locus YMR205C, strain PFK2 (second series), active compounds read low 0.936 | S. cerevisiae deletion strains, locus YMR277W, strain FCP1, active compounds read low 0.988 | S. cerevisiae deletion strains, locus YNL006W, strain LST8, active compounds read low 0.986 | S. cerevisiae deletion strains, locus YNL020C, strain ARK1, active compounds read low 0.902 | S. cerevisiae deletion strains, locus YNL161W, strain CBK1, active compounds read low 0.987 | S. cerevisiae deletion strains, locus YNL183C, strain NPR1, active compounds read low 0.949 | S. cerevisiae deletion strains, locus YNL207W, strain RIO2, active compounds read low 0.98 | S. cerevisiae deletion strains, locus YNL222W, strain SSU72, active compounds read low 1 | S. cerevisiae deletion strains, locus YNL307C, strain MCK1 (second series), active compounds read low 0.798 | S. cerevisiae deletion strains, locus YOL078W, strain AVO1, active compounds read low 0.994 | S. cerevisiae deletion strains, locus YOL136C, strain PFK27, active compounds read low 0.896 | S. cerevisiae deletion strains, locus YOR061W, strain CKA2, active compounds read low 0.862 | S. cerevisiae deletion strains, locus YOR119C, strain RIO1, active compounds read low 0.973 | S. cerevisiae deletion strains, locus YOR231W, strain MKK1, active compounds read low 0.828 | S. cerevisiae deletion strains, locus YOR329C, strain SCD5, active compounds read low 0.988 | S. cerevisiae deletion strains, locus YPL031C, strain PHO85, active compounds read low 0.884 | S. cerevisiae deletion strains, locus YPL153C, strain RAD53, active compounds read low 0.872 | S. cerevisiae deletion strains, locus YPL204W, strain HRR25, active compounds read low 0.838 | S. cerevisiae deletion strains, locus YPL209C, strain IPL1, active compounds read low 0.988 | S. cerevisiae deletion strains, locus YPR025C, strain CCL1, active compounds read low 0.995 | S. cerevisiae deletion strains, locus YPR106W, strain ISR1, active compounds read low 0.994 | S. cerevisiae deletion strains, locus YPR111W, strain DBF20, active compounds read low 0.984 | S. cerevisiae deletion strains, strain NNK1, active compounds read low 1 | S. cerevisiae deletion strains, strain TSCII, active compounds read low 0.982
active: [8] 0.846 | S. cerevisiae deletion strains, locus YLR113W, strain HOG1, active compounds read low 0.811 | S. cerevisiae deletion strains, locus YPL256C, strain CLN2, active compounds read low 0.84
